# This excerpt belongs to a sample that is enriched for hits.
# CD40 NFkB inh: CD40 pathway inhibition in BL2 cells. BL2 NF-kB luciferase reporter, CD40L-induced, 4 h. inhibition, % at 10 µM. 0.94% of 83,000 active. AID 1053188;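 active = mean inhibition of at least 50% with a set share of replicates also reaching that level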;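 also: 0% = neutral control wells and 100% = IKK inhibitor VII at 50 µM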
# * hit, by the source's call; + = active, no number; [ ] = another dose, or the depositor's remark.
SMILES,CD40 NFkB inh
CN1C(=O)c2cc(NC(=O)Cc3cccs3)ccc2OC[C@@H]2O[C@H](CC(=O)NCCCN3CCOCC3)CC[C@H]21,-3.9[25 µM]
CCOC(=O)c1oc2ccccc2c1NC(=O)C(C)(C)C,7.8
COc1ccc(S(=O)(=O)N[C@H]2CC[C@H](CCNC(=O)CN3CCOCC3)O[C@@H]2CO)cc1,-8.2
c1ccc2sc(N3CCOCC3)nc2c1,-29.4
C[C@@H]1CN([C@@H](C)CO)C(=O)c2c(c3ccccc3n2C)-c2ccccc2CO[C@H]1CN(C)Cc1cccc(C(F)(F)F)c1,78.3*[25 µM]
Oc1oc(-c2ccco2)nc1C=Nc1cccc(Cl)c1,-17.4
CC1CN(c2ccc(S(=O)(=O)N3CCOCC3)cn2)CC(C)O1 (centres undefined),25.8
c1ccc(CCc2ccccc2-c2nc(-c3ccccn3)no2)cc1,10.8
Cc1nc2nc(C)n(CCN3CCOCC3)c(=O)c2c(-c2cccc([N+](=O)[O-])c2)c1C(=O)CCCCCCCCCCN1CCC(c2ccccc2)(c2ccccc2)CC1,115.2*
C[C@H](CO)N1C[C@H](C)[C@@H](CN(C)C(=O)Nc2ccc(N3CCN(C)CC3)cc2)OCc2cnnn2CCCC1=O,4.3
O=S(=O)(NCCCN1CCOCC1)c1ccc(Cl)s1,4.3
COc1ccc(Cl)cc1NC(=O)c1ocnc1C,1.5
C[C@@H]1CN([C@@H](C)CO)C(=O)c2c(c3ccccc3n2C)-c2ccccc2CO[C@@H]1CN(C)Cc1ccc(O)cc1,-5.7
CC1(C)C(=O)N=C2c3ccccc3C(=O)C(=O)C21 (centres undefined),90.8*[25 µM]
O=C(COC(=O)c1ccccc1[N+](=O)[O-])Nc1cccnc1Cl,-35.3
O=C(Nc1ccc(F)c([N+](=O)[O-])c1)C(=O)c1c(O)[nH]c2ccccc12,-11.6
O=C(NCCCn1ccnc1)c1ccc2nccnc2c1,13.4
COc1ccc(NC(=O)N(C)C[C@@H]2OCCCC[C@@H](C)Oc3ccc(NC(=O)Nc4ccccc4)cc3C(=O)N([C@@H](C)CO)C[C@@H]2C)cc1,-11.5
O=C(COC(=O)C1COc2ccccc2O1)Nc1cccc(F)c1 (centres undefined),-0.9
Cc1ccc(S(=O)(=O)N2CCCC2CNC(=O)c2ccccc2)cc1 (centres undefined),-9.2
COC(=O)c1ccccc1NC(=O)N1CCN(C/C=C/c2ccccc2)CC1,0.3
CSC1SCC2C(=O)N(C)C(C(C)C)C(=O)OCC(NC(=O)c3cnc4ccccc4n3)C(=O)NC(C)C(=O)N(C)C1C(=O)N(C)C(C(C)C)C(=O)OCC(NC(=O)c1cnc3ccccc3n1)C(=O)NC(C)C(=O)N2C (centres undefined),91.6*
C[C@@H]1CN([C@@H](C)CO)C(=O)Cc2cc(NS(=O)(=O)c3ccc(F)cc3)ccc2O[C@H]1CN(C)Cc1ccncc1,6.9[25 µM]
CC(=O)Nc1ccc2nc(NC(=O)COc3ccc([N+](=O)[O-])cc3)sc2c1,3.0
COc1ccc(-c2ccc3c(c2)[C@@H]2[C@@H](CCN2C(=O)C2CC2)[C@H](CO)N3C)cc1,40.1
SMILES,CD40 NFkB inh
CN(CC(=O)Nc1ccccc1C(F)(F)F)C(=O)CSc1nc(N)cc(N)n1,3.1
COc1ccc(OC)c2c(=S)c3ccccc3[nH]c12,+[25 µM]
COc1ccc(C2C(=O)c3ccccc3C2=O)cc1,-8.8
COc1ccc(NC(=O)C2C(=O)NC3(C)CC2c2ccccc2O3)cc1 (centres undefined),2.8
COc1ccc(CN(C)C[C@H]2Oc3ccc(NC(=O)Nc4c(C)noc4C)cc3C(=O)N([C@@H](C)CO)C[C@H]2C)cc1,-6.7[25 µM]
COc1ccccc1NC(c1cccnc1)c1ccc2cccnc2c1O (centres undefined),49.1*
C[C@H](CO)N1C[C@H](C)[C@@H](CN(C)Cc2ccc(Oc3ccccc3)cc2)Oc2c(NC(=O)CCC(F)(F)F)cccc2C1=O,70.4*[25 µM]
CCCCC(=O)NCc1ccc2c(c1)cc(C)n2C,-9.1
CC1CCN(Cc2nc(Cl)c3c4c(sc3n2)CCC4)CC1,-4.8
CNC[C@@H]1Oc2c(NS(=O)(=O)c3ccc(Cl)cc3)cccc2C(=O)N([C@H](C)CO)C[C@H]1C,10.7[25 µM]
COC(=O)CCS(=O)(=O)c1nc(-c2ccccc2)cc(C(F)(F)F)n1,95.3*
CCOC(=O)C(=O)Nc1cc(C(=O)OC)cc(C(=O)OC)c1,4.5
Cc1ccccc1OCC(=O)Nc1cccc(C(=O)O)c1,91.2*
C/C(=N\N=C1\NC(=O)CS1)c1cccs1,-6.0
CCNC(=O)C1(C)CCCN1C(=O)c1ccc(-c2ccccc2)cc1 (centres undefined),1.3
Cc1ccc(NC(=O)N2CCC(c3nc4c(nnn4Cc4cccc(Cl)c4)c(=O)[nH]3)CC2)cc1,42.5
Cc1cc(C(=O)COC(=O)c2ccc(Br)o2)c(C)n1Cc1ccco1,-17.1
CCCC(=O)Nc1ccc(Br)c(Cl)c1,8.7
COc1ccc(NC(=O)CN(C)C(=O)c2cc(-c3ccco3)nc3ccccc23)cc1,-6.4
CN(C)C(=S)N=c1ssc(=S)n1Cc1ccccc1,44.3*
C=C1C(=O)C23C(O)C1CCC2C12CCCC(C)(COC(C)=O)C1C(O)C3(O)OC2 (centres undefined),103.9*
C[C@@H]1CN([C@H](C)CO)C(=O)c2ccccc2-c2ccccc2CO[C@@H]1CN(C)Cc1ccc(Oc2ccccc2)cc1,41.3[25 µM]
CN1c2ccc(-c3cccc(F)c3)cc2[C@@H]2[C@@H](CCN2C(=O)C2CC2)[C@@H]1CO,19.5
CC1(C)CC(NCc2ccncc2)CC(C)(C)N1,5.1
CC1CCN(S(=O)(=O)c2ccc3c(c2)C(Cl)(Cl)C(=O)N3)CC1,52.8*
SMILES,CD40 NFkB inh
C[C@@H]1CN([C@@H](C)CO)C(=O)c2c(c3ccccc3n2C)-c2ccccc2CO[C@H]1CN(C)Cc1ccccc1,48.7*
COc1cc2c(cc1OC)CN(C(=O)c1ccc(-c3ccccc3)cc1)CC2,17.5
COc1ccc(OC)c(S(=O)(=O)Nc2ccc3c(c2)N(C(C)=O)CCC3)c1,6.6
CCc1nc(SCc2ccc(C(=O)OC)o2)n[nH]1,0.0
O=C(COC(=O)c1ccncc1)Nc1cc(S(=O)(=O)N2CCOCC2)ccc1Cl,0.5
Cn1nccc1C(=O)N1CCN(c2ccc(F)cc2)CC1,2.8
O=C(C1CCOCC1)N1CC(=O)N2[C@H](CO)[C@H](c3ccc(C#CCc4ccccc4)cc3)[C@H]2C1,36.7[25 µM]
OC(c1ccc(Cl)c(Cl)c1)c1ncc(-c2cccc(F)c2)[nH]1 (centres undefined),11.6
C[C@@H]1CN([C@@H](C)CO)C(=O)c2c(c3ccccc3n2C)-c2ccccc2CO[C@H]1CN(C)C(=O)c1cc(Cl)cc(Cl)c1,28.6[25 µM]
CCc1cc2ccccc2nc1Cl,6.5
O=C(OC1CCOC1=O)c1ccccc1C(=O)c1ccc(Cl)c([N+](=O)[O-])c1 (centres undefined),78.0*
Oc1c(C(Nc2ccccn2)c2ccccn2)ccc2cccnc12 (centres undefined),-5.5
O=C(Nc1cc(-c2ccccc2)cs1)c1ccco1,-120.5
CC(C)NC(=O)N[C@@H]1CC[C@H](CC(=O)NCCCN(C)C)O[C@H]1CO,-3.5[25 µM]
O=C(Nc1ccccc1)N1CC(=O)N2[C@H](CO)[C@H](c3ccc(C#CC4CCCCC4)cc3)[C@H]2C1,9.3[25 µM]
COc1ccc(N2CCN(C(=O)Cn3c(=O)c4cccn4c4cccnc43)CC2)cc1,-4.9
C[C@H](CO)N1C[C@H](C)[C@@H](CN(C)Cc2ccccc2)OCc2ccccc2-c2c(n(C)c3ccccc23)C1=O,21.8
O=C1c2ccccc2-c2nc3ccccc3cc21,-83.9
O=C1c2cccc3cccc(c23)C(=O)N1Cc1cccnc1,4.1
COc1ccc(C(=O)CCN2CCc3cc(OC)c(OC)cc3C2)cc1,50.4*
O=C(Nc1ccc(F)cc1)N1CCC(c2nc3c(nnn3Cc3cccc(Cl)c3)c(=O)[nH]2)CC1,69.2*
Clc1nc(CN2CCOCC2)nc2sc3c(c12)CCC3,-1.3
NC(c1csc(Nc2cc(Oc3ccccc3)ncn2)n1)c1ccccc1Cl (centres undefined),-14.9
O=C(NCC1CCCN1S(=O)(=O)c1cccs1)c1cccc([N+](=O)[O-])c1 (centres undefined),-5.5
Cc1cc(=O)oc2cc(OC(C)C(=O)N3CCOCC3)c(Cl)cc12 (centres undefined),0.7
OCCC1CN(Cc2cccn2-c2ccccn2)CCN1C1CCCC1 (centres undefined),12.6

# High-throughput results as filed in PubChem BioAssay.
